Source: PubChem (National Center for Advancing Translational Sciences (NCATS))
Compounds with a hit are over-represented: about 3.1% of the library has one in this group of screens.
DRD3 agonist: agonists of human D3 dopamine receptor; D3R DiscoveRx beta-arrestin cells, luminescence, 90 min; max activation, %; AID 652048; actives 0.58% (n = 410,000); in the data active means max activation above about 30%
Target sequence (P35462 whole entry, looked up): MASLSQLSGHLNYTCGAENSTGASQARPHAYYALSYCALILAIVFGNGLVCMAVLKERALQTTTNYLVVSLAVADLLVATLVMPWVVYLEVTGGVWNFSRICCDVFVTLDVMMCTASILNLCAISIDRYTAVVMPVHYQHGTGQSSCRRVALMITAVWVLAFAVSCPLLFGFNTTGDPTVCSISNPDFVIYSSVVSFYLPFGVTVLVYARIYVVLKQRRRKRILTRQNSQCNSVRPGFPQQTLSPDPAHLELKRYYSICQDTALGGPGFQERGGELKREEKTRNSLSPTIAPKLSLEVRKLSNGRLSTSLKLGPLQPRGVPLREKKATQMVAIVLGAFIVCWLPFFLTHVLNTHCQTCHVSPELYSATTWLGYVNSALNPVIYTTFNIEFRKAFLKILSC
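Agonist mode: compounds and dopamine controls were applied to plated cells for 90 min at 37 degrees C after an overnight attachment at 1500 cells/well. Luminescent read-out followed 30 - 60 minutes at room temperature with DiscoveRx detection reagent.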
uPA generation: blocks generation of uPA at the cell surface; cell surface uPA generation assay, qHTS; actives 0.31% (n = 330,000); Potency, µM (doses to about 38.3 µM), hits mostly inhibitors; AID 540303; active means well fitted inhibition curve with a large enough effect; inconclusive means small, poorly fitted or top-dose-only effect; inactive means no such curve, though single readings can be large or run the other way; tested in mouse RAW 264.7 cells; further: nearly all actives have a fitted effect of over 55% in size
D3 antag: blocks the human D3 dopamine receptor. D3R cells, DiscoveRx beta-arrestin luminescence, antagonist mode; hits give low values. max response, negative = inhibition, %. actives 2.5% (n = 360,000). AID 652054; in the data active means max response below about -50%; inconclusive means no clear call, values can overlap the other calls
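Cells expressing the human receptor were seeded at 1500 cells/well, incubated overnight at 37 degrees C in 5% CO2, then exposed to library compounds with dopamine controls for 90 minutes at 37 degrees C before luminescent detection.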
RGS4 inhibitor: human RGS4 inhibition. P49798. Transcreener GDP fluorescence polarization, RGS4-accelerated GTP hydrolysis. Potency, µM (series often up to 114 µM), actives largely listed as inhibitors. actives 0.039% (n = 390,000). AID 504845; active means well fitted inhibition curve with a large enough effect; inconclusive means small, poorly fitted or top-dose-only effect; inactive means no such curve, though single readings can be large or run the other way; further: nearly all actives have a fitted effect of over 75% in size
Target sequence (P49798 whole entry, looked up): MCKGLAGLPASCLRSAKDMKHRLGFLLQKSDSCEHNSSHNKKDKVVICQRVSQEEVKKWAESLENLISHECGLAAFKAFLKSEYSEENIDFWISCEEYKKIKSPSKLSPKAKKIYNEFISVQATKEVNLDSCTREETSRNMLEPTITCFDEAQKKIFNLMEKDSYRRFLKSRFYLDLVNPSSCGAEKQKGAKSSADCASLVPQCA
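MLSMR compounds (23 nl, pin-transferred) preincubated 10 min at room temperature with a 500nM (2x) first reagent, then RGS4 at 900nM (2x) plus Transcreener GDP mix added; fluorescence polarization (620/688 nm) read before and after 90 min at 30 °C.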
Each line names hits and unclear results; the compound was inactive in the other large screens; ! = repeats disagree.

CCOC(=O)CC(NC(=O)c1cc2c(=O)n3cccc(C)c3nc2s1)c1ccc(OCC(C)C)c(OC)c1 (configuration not stated)	none (no result: uPA generation, D3 antag)
CN(C)CCNc1oc(-c2ccccc2Cl)nc1S(=O)(=O)c1ccccc1	none
CC(C)(Sc1ccc(CCN(CCCCC2CCCCC2)C(=O)NC2CCCCC2)cc1)C(=O)O	RGS4 inhibitor 27µM!
CN(C)CCN1CCN(C2CN(Cc3cn(Cc4ccc(Cl)cc4)nn3)S(=O)(=O)C2)CC1 (configuration not stated)	D3 antag -51 (no result: uPA generation, RGS4 inhibitor)
O=C(NC(c1ccc2c(c1)OCO2)c1ccccn1)C1CCN(CCOc2ccccc2)CC1 (configuration not stated)	D3 antag -71.6 (no result: uPA generation, RGS4 inhibitor)
O=C(COCc1cc(-c2ccco2)on1)Nc1cccc(O)c1	none (no result: uPA generation, D3 antag)
Cn1c(=N)n(CC(=O)c2ccccc2)c2ccccc21	none
O=C1CCCN1c1cc(Cl)cc(Cl)c1	D3 antag -55
COc1ccc(Nc2nc(N3CCCC3)nc(N3CCCC3)n2)c(OC)c1	DRD3 agonist 146.3 (no result: uPA generation)
CC(=O)c1ccc(-c2ccc([C@H]3[C@@H]4C=CCC[C@@]4(C)C(=O)N3Cc3ccccc3)c(F)c2)cc1	DRD3 agonist 48, uPA generation inconclusive
O=C(Nc1nc2ccc(F)cc2s1)c1nc(S(=O)(=O)Cc2ccccc2)ncc1Cl	RGS4 inhibitor inconclusive (no result: uPA generation, D3 antag)
Oc1c(CN2CCN(c3ccccn3)CC2)cc(Cl)c2cccnc12	D3 antag -128
Cc1cccc(C)c1NC(=O)CN(C)C(=O)c1ccc(-n2cncn2)c([N+](=O)[O-])c1	D3 antag -68.2
C[N+]1(C)CCN(CC(O)(c2ccccc2)C2CCCCC2)CC1 (configuration not stated)	none (no result: uPA generation, D3 antag, RGS4 inhibitor)
COC(=O)CCC(=O)NC(=S)Nc1ccc(S(=O)(=O)Nc2cc(OC)nc(OC)n2)cc1	none
COC(=O)/C=C/C(=O)N1CCN(c2ccccc2C)CC1	uPA generation 11µM
CCc1nn2c(N)c(/C=C3\C=Nc4ccccc43)c(=O)nc2s1	D3 antag -50!
COc1ccc(C(=O)NCc2ccc(OCCN(C)C)cc2)cc1OC	D3 antag -72
CCc1nc2ccccc2c(C(=O)OCC(=O)Nc2cccc(S(=O)(=O)N3CCOCC3)c2)c1C	DRD3 agonist 33 (no result: uPA generation)
COC(=O)Cc1ccc(OC2(C)CCN(Cc3ccccc3OC(F)F)C2)cc1 (configuration not stated)	D3 antag -59 (no result: uPA generation, RGS4 inhibitor)
Cc1cccc(C)c1NC(=O)c1nc(S(=O)(=O)Cc2ccccc2)ncc1Cl	D3 antag -64, RGS4 inhibitor inconclusive
CN(N)C(=S)Nc1ccc(F)cc1	DRD3 agonist 37.1
ClC(CCN1CCN(Cc2ccccc2)CC1)c1ccccc1 (configuration not stated)	D3 antag -64
NS(=O)(=O)c1ccc(-c2ccc(/C=C3\NC(=S)NC3=O)o2)cc1	DRD3 agonist 43, RGS4 inhibitor inconclusive
CCCCSc1nnc2c(n1)OC(C)N(C(C)=O)c1ccccc1-2 (configuration not stated)	none (no result: uPA generation, D3 antag)
Cc1ccc(/C=N/N2C(=S)SC(C)(C)C2N(O)C(=O)Nc2ccc([N+](=O)[O-])cc2)cc1 (configuration not stated)	D3 antag -58
Nn1c(SCC(=O)NC2CCCCC2)nnc1C1CC1	D3 antag -63
CNCCCC12CCC(c3ccccc31)c1ccccc12	D3 antag -77! (no result: DRD3 agonist)
CCOC(=O)Cn1c(-c2cccnc2)nc(-c2ccccc2)c1-c1ccccc1	none
COc1cc2c(cc1OC)[C@@H](c1ccccc1)CN(C)CC2	none (no result: uPA generation, D3 antag, RGS4 inhibitor)
CCn1c([N+](=O)[O-])nc2c1c(=O)[nH]c(=O)n2C	uPA generation 10µM
CCCCCCCCCCCCN1[C@@H](CC(=O)OC)c2cc(F)cc(F)c2S1(=O)=O	DRD3 agonist 31
CCCCNc1nc2ccccc2n1CC(=O)N1CCc2ccccc2C1	D3 antag -76 (no result: uPA generation)
CCc1nc2ccccc2c(C(=O)OCC(=O)Nc2ccc(S(=O)(=O)N3CCOCC3)cc2)c1C	RGS4 inhibitor inconclusive
COc1ccc(C(=O)N/N=C(\C)c2ccccn2)cc1OC	D3 antag -54
COc1cccc(Nc2nc3cc(C)ccc3nc2NS(=O)(=O)c2ccc(Cl)cc2)c1	DRD3 agonist 43.3 (no result: uPA generation, D3 antag)
CCC(C)Nc1nc2c(c(=O)[nH]c(=O)n2C)n1Cc1ccc(F)cc1 (configuration not stated)	none (no result: uPA generation, D3 antag)
CN(C)S(=O)(=O)c1ccc(N2C(=O)CC2(/C=C/c2ccccc2)C(=O)NC2CCCC2)cc1 (configuration not stated)	none
CC1=C/C(=N\NC(=S)Nc2cccnc2)CC(C)(C)C1	uPA generation inconclusive, D3 antag -50.6
O=C(Cn1ncc2c([nH]c3ccccc32)c1=O)NCCCN1CCN(c2ccccc2)CC1	D3 antag -63
COc1ccccc1N=Nc1ccc(O)c2ncccc12	uPA generation inconclusive, D3 antag -90
Cc1ccc(NC(=O)c2cc(C)nc3c2c(C)nn3-c2cccc(Cl)c2C)c(C)c1	none (no result: uPA generation, D3 antag)
Cc1cccn2c3c(c(=O)nc12)C(c1ccc(F)cc1)CC(=O)N3 (configuration not stated)	none (no result: uPA generation, D3 antag)
CC(C)N1CCN(c2ccncc2S(=O)(=O)N2CCN(C)CC2)CC1	none (no result: uPA generation, RGS4 inhibitor)
CSCCCN1CCCC(CO)(Cc2ccccc2F)C1 (configuration not stated)	D3 antag -56
O=C(N[C@@H](Cc1ccccc1)C(=O)OCc1ccccc1)c1nc[nH]c1C(=O)NCc1ccccc1	D3 antag -75
CCc1nc2c(OCc3ccc(Cl)cc3)cccn2c1N(C)C(=O)c1ccco1	D3 antag -51.1 (no result: uPA generation, RGS4 inhibitor)
Cc1ccc(C(=O)Oc2ccc(Cl)c3cccnc23)cc1[N+](=O)[O-]	D3 antag -126.1
CCCN1CCN(CCNC(=O)Nc2ccccc2Cl)CC1	D3 antag -77
Cc1ccc(NCN2C(=O)C(=O)c3ccccc32)nc1	uPA generation inconclusive, D3 antag -64
Cc1ccc(C)c(NC(=O)CSc2c3c(nc4ccc(Cl)cc24)CCCC3)c1	DRD3 agonist 43 (no result: uPA generation, D3 antag)
Clc1cccc(Cl)c1CNCCCSc1ncccn1	none
COc1ccc(Br)cc1CN1CCCC(C(=O)N2CCCCC2)C1 (configuration not stated)	D3 antag -89
CC(C)(C)c1nc(S(=O)(=O)c2ccc(Cl)cc2)c(N2CCOCC2)o1	RGS4 inhibitor inconclusive
OC[C@H]1O[C@@H](n2cnc3c(=S)nc[nH]c32)[C@H](O)[C@@H]1O	none (no result: uPA generation, D3 antag, RGS4 inhibitor)
O=C(Nc1ccc(OC(F)(F)F)cc1)C1CCN(S(=O)(=O)c2ccc3[nH]c(=O)ccc3c2)CC1	none (no result: uPA generation, D3 antag)
CCNc1nc(NCC)nc(-n2cc(C(=O)c3cc(Cl)ccc3O)cn2)n1	none (no result: DRD3 agonist, uPA generation, D3 antag)
CCOc1cc2c(cc1OCC)C(CC(=O)OC)N(C(=O)Nc1cc(OC)ccc1OC)CC2 (configuration not stated)	none (no result: uPA generation, D3 antag)
CCOc1ccccc1NC(=O)Cc1coc2c(C)c(C)ccc12	none (no result: uPA generation, D3 antag)
Cc1ccc(-c2cc3cccc[n+]3cc2-c2ccc(C)cc2)cc1	uPA generation 10µM
Cc1cc(Cl)cc(Br)c1OCCNCC(C)O (configuration not stated)	D3 antag -71
Cc1cc(C)c2c(-n3cccc3)c(C(=O)O)sc2n1	none
C1CCN(CCCNC2C3CC4CC(C3)CC2C4)C1 (configuration not stated)	D3 antag -53
COc1ccc(CNC(=O)Cn2cc(C)c(=O)[nH]c2=O)cc1	none
COc1cc(C(=O)NC(=S)NNC(=O)c2cnccn2)cc(OC)c1OC	uPA generation 10µM
